According to PubChem BioAssay AID2315 (National Center for Advancing Translational Sciences (NCATS), 2010):
About 27,000 (9.3%) of roughly 290,000 compounds were called active. This excerpt belongs to a sample that is enriched for actives. Unmarked numbers belong to inactive results. Cut-off read from the data, not from the text of the source: active = inhibition mostly above about 28% (no sharp cut-off); inactive = mostly below about 43%.

test: A qHTS for Small Molecule Inhibitors of Shiga Toxin; conditions: Vero cells, Shiga toxin protein synthesis inhibition reporter; at 38.7 µM, stronger effect = higher value; note: 0% is about no effect

SMILES | inhibition
COc1cc(NS(=O)(=O)c2ccc(NC(=S)NC(=O)c3ccc(Br)cc3)cc2)ncn1 | -2.95%
COc1cc(N2C(=O)CSC2=S)cc(OC)c1OC | -9%
CC(=O)Oc1ccc(-c2cccc(C(=O)N3CCCCC3)c2)cc1 | 37.3%
COc1ccc(C(=O)NC(=S)Nc2ccc(N3CCCC3)cc2)cc1OC | 11.5%
COc1ccccc1CNC(=O)c1ccc(N(C)S(=O)(=O)c2ccc(C)cc2)cc1 | 4.41%
Cc1ccc(C(=O)Nc2nnc(-c3ccncc3)s2)o1 | -10.6%
CC1=NN(c2ccccc2)C(=O)C1C(=O)c1ccc([N+](=O)[O-])cc1 (stereo not given) | 27.4%
NS(=O)(=O)c1ccc(-c2ccc(/C=C3\SC(=O)NC3=O)o2)cc1 | -1.11%
COc1ccc(N(C)S(=O)(=O)c2ccc3c(c2)CC(C)N3C(=O)C2CC2)c(OC)c1 (stereo not given) | 14.9%
CS(=O)(=O)n1nc(-c2ccccc2)nc1NCc1ccco1 | 7.12%
CCOc1ccc(N/C(N)=N/c2nc(C)c(C)c(=O)[nH]2)cc1 | 0.318%
CC(C)(C)c1ccc(Oc2ccc(N)cc2)cc1 | -23.2%
O=S(=O)(c1ccc(Cl)s1)N1CCC2(CC1)OCCO2 | 6.74%
OCCC1CN(Cc2cnc(-c3ccccc3)s2)CCN1CCc1ccccc1 (stereo not given) | -10.1%
Cc1cc(N)n2nc(-c3ccc(C(C)(C)C)cc3)cc2n1 | 88.7% (active)
Cc1ccc(C)c(C(C)NC(=O)C2CCCO2)c1 (stereo not given) | -10.5%
O=C(O)CSc1nnc(-c2ccc3c(c2)OCO3)n1-c1ccccc1 | 37%
Cc1cc(C)cc(OCC(=O)Nc2cc(NC(=O)COc3cc(C)cc(C)c3)cc(C(=O)O)c2)c1 | -3.47%
O=C(COC(=O)c1ccc2c(c1)OCCO2)NCc1ccccc1 | 19.3%
C=CCn1c(SCC(N)=O)nnc1-c1cc2c(s1)CCC(CC)C2 (stereo not given) | 76.9% (active)

SMILES | inhibition
CCOC(=O)c1c(-c2ccccc2)csc1NC(=S)NC(=O)c1ccccc1 | -2.96%
COC(=O)c1ccc2c(C(C)(C)O)c(C(C)(C)O)[nH]c2c1 | 25.7% (active)
CC(C)Cc1nnc(NC(=O)CCc2ccccc2)s1 | 7.6%
COc1ccc(C(C)NC(=O)C23CC4CC(CC(C4)C2)C3)cc1 (stereo not given) | -10.2%
Oc1ccc(-n2nnnc2SCc2c(F)cccc2Cl)cc1 | -2.08%
O=C(Oc1ccc(F)cc1)N1CCOCC1 | -2.55%
Cc1ccc(CN2CCNC(=O)C2CC(=O)NCc2csc(C(C)C)n2)cc1 (stereo not given) | -6.42%
CCc1ccc(NC(=O)C(C)OC(=O)/C=C/c2cccc([N+](=O)[O-])c2)cc1 (stereo not given) | 15.5%
O=C(NCCc1ccc(Cl)cc1)c1cccc(N2CCCC2=O)c1 | 73.4% (active)
O=S(=O)(Nc1ccc2cn[nH]c2c1)c1ccccc1 | 24%
CCOc1ccc(OCC(=O)Nc2c3c(nn2C(C)(C)C)CS(=O)(=O)C3)cc1 | -5.61%
COc1ccccc1CN1CCN(Cc2cc(OC)c(OC)cc2OC)CC1 | 7.78%
Clc1ccc(CN2CCCCCC2)cc1Cl | -3.6%
COc1ccccc1Cc1nc(-c2ccc(C)cc2)no1 | 57.4% (active)
Cc1ccc(-c2csc(NNC(=O)c3ccccc3)n2)cc1 | 1.14%
COc1ccc(-c2nc(N)ncc2-c2ccc(Cl)cc2)c(O)c1 | 8.54%
O=C(Nc1ccccc1N1CCCCC1)c1ccc2nccnc2c1 | -14.9%
CS(=O)(=O)C1=NN2C(=N)/C(=C\c3ccc(OCCOc4ccccc4)cc3)C(=O)N=C2S1 | 13.4%
C=CCN(C(=O)Nc1ccc2oc(C)nc2c1)c1ccccc1 | 117% (active)
COCCN1C(=O)C(=O)/C(=C(/O)c2ccc(S(=O)(=O)N3CCOCC3)cc2)C1c1ccc(OC)c(OC)c1 (stereo not given) | -8.01%

SMILES | inhibition
Cn1c(SCC(=O)N2CCCC2)nnc1-c1ccc2c(c1)OCO2 | 38.6%
CC(=O)Nc1ccc(Nc2c3ccccc3nc3ccccc23)cc1 | -31.9%
CSc1nsc(SCC(=O)Nc2cc(C(=O)O)ccc2C)n1 | -7.57%
CN(Cc1ccccc1)C(=O)C(=O)c1cn(CC(=O)N2CCCC2)c2ccccc12 | 5.26%
CC(C)CN(CC(C)C)C(=O)CN1c2cccc3cccc(c23)S1(=O)=O | 2.89%
COc1ccc(C(=O)C2CCCN(S(=O)(=O)c3cccc(C)c3)C2)c(C)c1 (stereo not given) | -2.5%
O=C(Cc1c(O)c2ccccc2[nH]c1=O)NCc1ccccc1 | -13.9%
O=C(/C=C/c1ccco1)Nc1cccc(-c2nc3ccccc3[nH]2)c1 | 157% (active)
COc1cccc(N(C(=O)c2snc(C(N)=O)c2N)C(C(=O)NCC2CCCO2)c2c[nH]c3ccccc23)c1 (stereo not given) | -11.7%
COc1ccc(C2=NN(C(C)=O)C(c3ccccc3)C2)cc1 (stereo not given) | 26.2% (active)
Cc1cccc(S(=O)(=O)CC(=O)Nc2nc(-c3ccccc3)cs2)c1 | -3.62%
CCOC(=O)CSc1nnc(NC(=O)c2cccc(S(=O)(=O)N3CCCC3)c2)s1 | -15%
COc1cc(/C=N/NC(=O)c2cccnc2)ccc1OC(=O)c1cccc(Br)c1 | -22.1%
Cc1cc(O)ccc1-c1cnc2ccccc2n1 | 99.9% (active)
Cc1ccc2oc(C(=O)N3CCN(C)C[C@@H]3C(C)C)c(C)c2c1 | 42.3% (active)
COc1ccc(-c2csc(NC(=O)c3ccc(N4C(=O)CCC4=O)cc3)n2)cc1OC | -16.4%
O=c1c2ccccc2nnn1CSc1nnnn1-c1ccccc1 | 62.9%
CC(=O)c1ccc2c(ccc3ccccc32)c1 | 50.4% (active)
CC(NC(=O)C(=O)NN=C1CCC(C(C)(C)C)CC1)c1ccccc1 (stereo not given) | -9.73%
C=CCN(C(=O)Cn1ncc2c1-c1cc(C)ccc1OC2)c1ccccc1 | -10.9%
